Values joined by “and” are separate entries in the source; they are usually repeats but may differ in a detail not shown here. Equal values may be shown once. About 83,000 compounds went through this panel and 20% of them were active in at least one assay; those are over-represented in the sample as a whole.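 Negative percent growth values reflect cell death: -40 means 40% of the cells present at the start died, and -100 means all died.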 Active and inactive are the calls of the source. How the source made its calls: active means growth percent below 10; inactive means the rest.
Tested on: SF-539 CNS
Experiment: NCI-60 one-dose screen, 48 h (100 = growth as untreated, 0 = no growth, -100 = all killed)
Details: 10 µM

Compound	growth
Cn1ncc2cc3c(Nc4ccc(Cl)cc4)cccc3nc21	90.7% (inactive)
O=Nc1ccc(Nc2ccccc2)cc1	67.7% (inactive)
CCC(C)(c1ccc(O)c(C)c1)c1ccc(O)c(C)c1	93.7% (inactive)
O=C1c2ccccc2CCC1(Br)Br	16.9% (inactive)
C=C1N(C)c2ccc(Cl)cc2C1(C)C	109% (inactive)
Cc1cc(Cl)ccc1NC(=O)/C(Cl)=C1/Sc2ccccc2NC1=O	94% (inactive)
CN(C)CCNc1cccc2sc3ccc(O)cc3c(=O)c12	35.9% (inactive)
N#CC(=C1C=CC(=NO)C=C1)c1ccccc1	-58.7% (active)
CCOC(=O)[C@]1(Br)CC[C@@]1(Br)C(=O)OCC	104% (inactive)
O=C(CNS(=O)(=O)Cc1ccccc1)NNc1ccccc1	61.4% (inactive)
COc1cccc(C(c2cc3c(cc2O)OCO3)N2CCOCC2)c1OC (stereo unspecified)	96.5% (inactive)
N#C/C(=C/N1C(=O)/C(=C/c2ccc([N+](=O)[O-])cc2)SC1=S)c1nc2ccccc2s1	91.9% (inactive)
Nc1nc(N)c2cc(Sc3ccc4ccccc4c3)ccc2n1	33.2% (inactive)
O=C1c2cccc3cc([N+](=O)[O-])cc(c23)C(=O)N1CCN1CCCC1	-20.7% (active)
O=S(=O)(c1cc(Cl)ccc1O)c1cc(Cl)ccc1O	86.6% (inactive)
O=C1C=CC(=O)N1c1ccc(N2C(=O)C=CC2=O)cc1	87% (inactive)
O=[N+]([O-])c1cc(S(=O)(=O)Nc2ccccc2)ccc1Cl	102% (inactive)
Cn1c2nc3ccccc3c-2nc2ccccc21	92.2% (inactive) and 77.2% (inactive)

Tested on: UACC-257 melanoma
Experiment: as above
Details: 10 µM

Compound	growth
Cn1ncc2cc3c(Nc4ccc(Cl)cc4)cccc3nc21	100% (inactive)
CCC(C)(c1ccc(O)c(C)c1)c1ccc(O)c(C)c1	107% (inactive)
O=C1c2ccccc2CCC1(Br)Br	63% (inactive)
C=C1N(C)c2ccc(Cl)cc2C1(C)C	60.4% (inactive)
O=c1[nH]cc(/C=N\Nc2ccccc2)c(=O)[nH]1	78.4% (inactive)
Cc1cc(Cl)ccc1NC(=O)/C(Cl)=C1/Sc2ccccc2NC1=O	103% (inactive)
N#CC(=C1C=CC(=NO)C=C1)c1ccccc1	65.6% (inactive)
CCOC(=O)[C@]1(Br)CC[C@@]1(Br)C(=O)OCC	80.8% (inactive)
O=C(CNS(=O)(=O)Cc1ccccc1)NNc1ccccc1	84.5% (inactive)
COc1cccc(C(c2cc3c(cc2O)OCO3)N2CCOCC2)c1OC (stereo unspecified)	98.4% (inactive)
N#C/C(=C/N1C(=O)/C(=C/c2ccc([N+](=O)[O-])cc2)SC1=S)c1nc2ccccc2s1	96.5% (inactive)
Nc1nc(N)c2cc(Sc3ccc4ccccc4c3)ccc2n1	32.9% (inactive)
O=C1c2cccc3cc([N+](=O)[O-])cc(c23)C(=O)N1CCN1CCCC1	3.14% (active)
O=S(=O)(c1cc(Cl)ccc1O)c1cc(Cl)ccc1O	35.1% (inactive)
O=C1C=CC(=O)N1c1ccc(N2C(=O)C=CC2=O)cc1	113% (inactive)
CCC(=O)Oc1ccc(/C=N/NC(N)=S)nc1	68.1% (inactive)
O=[N+]([O-])c1cc(S(=O)(=O)Nc2ccccc2)ccc1Cl	88% (inactive)
Cn1c2nc3ccccc3c-2nc2ccccc21	108% (inactive) and 94.5% (inactive)

— PubChem BioAssay (NCI)
